Sm TGR block: blocks Schistosoma mansoni thioredoxin glutathione reductase; AID 485364; Potency, µM (titrated, usually from 114 µM), actives largely listed as inhibitors; actives 3% (n = 360,000); purified TGR, DTNB reduction, TNB absorbance 405 nm; Q962Y6; also: nearly all actives have a fitted effect of over 60% in size
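Kinetic colorimetric format: TGR-catalysed, NADPH-driven DTNB reduction monitored via TNB absorbance. Enzyme dispensed at 20 nM; compound exposure 15 min at room temperature before reaction start.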
Pf growth 96h: inhibits malaria parasite growth, 96 h | P. falciparum luciferase reporter growth, 96 h | Potency, µM (top dose mostly 28.7 µM), usual class: inhibitors | actives 6.9% (n = 320,000)
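Delayed-death screen, second-generation endpoint: infected erythrocytes, 2% hematocrit, 0.05% parasitemia final; 96 hours at 37 C, 5% CO2; luciferase detection reagent; luminescence decrease equals reduced growth.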
NS1 inh: blocks influenza NS1 protein function | Potency, µM (doses to about 46.1 µM) | actives 0.4% (n = 270,000) | AID 2326; calls by dose curve; also: actives are rising curves; nearly all actives have a fitted effect of over 50% in size
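Recovery from NS1-induced slow growth read by OD600 in budding yeast switched to galactose assay medium (pH 6.0, -URA) at 1:100 dilution. Compound 23 nl per well; the matching strain lacking NS1 serves as control.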
Pf growth 48h: P. falciparum growth inhibition at 48 hours (one generation); P. falciparum luciferase growth in erythrocytes, 48 h; Potency, µM (top dose mostly 28.7 µM), hits mostly inhibitors; actives 5.9% (n = 310,000)
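Cell-based growth assay: transgenic P. falciparum expressing firefly luciferase, cultured in red cells within RPMI 1640 containing 0.5% w/v Albumax, 24 mM bicarbonate and gentamycin. A drop in luciferase activity indicates inhibition.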
AMA1-RON2 inh: disrupts binding of P. falciparum AMA1 to RON2 | actives 0.2% (n = 360,000) | Potency, µM (doses to about 58.2 µM), actives largely listed as inhibitors | AID 720542 | AlphaScreen AMA1-biotinylated RON2 peptide binding; also: nearly all actives have a fitted effect of over 45% in size
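AMA1 (3D7) with his tag at 25 nM final met compounds first, then biotinylated RON2 peptide at 25 nM; detection used donor plus acceptor beads, 10 µg/mL apiece, read by AlphaScreen after 30 min at room temperature.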
A number is an active result; i = inactive; ? = inconclusive; nt = no result shown; [ ] = another dose, or the depositor's remark. The list is not random: actives were taken first. Their share in the collection is about 11%. Unless noted, calls follow the shape of the dose curve; as a rule, active = well fitted curve in the direction sought with a large enough effect; inconclusive = small, poorly fitted or top-dose-only effect, or another doubt; inactive = no such curve, though single readings can be large; an effect the other way counts as inactive or inconclusive.

SMILES | Sm TGR block | Pf growth 96h | NS1 inh | Pf growth 48h | AMA1-RON2 inh
O=C(COC(=O)c1c(Cl)ccc(Cl)c1Cl)NC1CCS(=O)(=O)C1 (stereo not given) | i | i | nt | i | i
Cn1ccc2c(-c3ccc(C(N)=O)cc3)cc3c(c21)C1CCC3C1 (stereo not given) | nt | nt | nt | nt | i
CC(=O)Nc1cc(C(C)(C)C)c(O)c(C(C)(C)C)c1 | ? | i | i | nt | i
COc1ccc2cc(C3CC(c4ccco4)=NN3S(C)(=O)=O)c(Cl)nc2c1 (stereo not given) | 6.3µM | ? | i | i | i
O=S(=O)(NN1CCOCC1)c1cc(Cl)cc(Cl)c1O | i | 1.7µM | i | i | i
CCC(C)[C@H]1CNC(=O)C(=O)N1CCc1cccc(F)c1 (stereo not given in full) | nt | nt | nt | nt | i
O=C(CCl)NC1CCCc2ccccc21 (stereo not given) | 25.1µM | i | i | 11.7µM | i
CC12CCC3C(CC=C4CC(O)CCC43C)C1C/C(=C\c1ccccc1F)C2=O (stereo not given) | i | 5.9µM | i | ? | i
COC(=O)[C@]12CCCCC=C1N(Cc1ccccc1)C(=O)[C@H](CC(=O)N1CCCC1)C2 | nt | nt | nt | nt | i
C/C(O)=C\c1nc2ccccc2oc1=O | i | ? | i | ? | i
O=C1NC(=O)N2CCSC2(Cc2ccccc2)N1 (stereo not given) | nt | nt | nt | nt | i
COCCn1c(=NC(=O)CSC(C)=O)sc2cc(F)ccc21 | i | i | i | nt | i
CCO[C@@H]1OC(C(=O)N2CCN(Cc3ccc4c(c3)OCO4)CC2)=C[C@H](c2ccc3c(c2)OCO3)[C@H]1CCCO | i | 3.29µM | i | ? | i
Cc1cc(O)c(-c2cc(O)c(C)cc2O)cc1O | 1.3µM | i | i | ? | ?
CC1CCN(C(=O)c2ccc3c(c2NCCO)C(=O)c2ccccc2C3=O)CC1 | i | nt | i | ? | ?
c1ccc(-c2ccc(C3=Nn4c(nnc4-c4cc(-c5ccccc5)n[nH]4)SC3)cc2)cc1 | i | 12µM | i | ? | i
CC(C)N1CCC(=NNc2ccc(S(=O)(=O)N3CCOCC3)cc2[N+](=O)[O-])CC1 | 35µM | i | i | i | i
O=[N+]([O-])c1ccc(-c2csc3[n+]2CCS3)cc1 | i | 9.28µM | i | nt | i
O=C(NC(=S)NC1CCCc2ccccc21)c1ccco1 (stereo not given) | ? | ? | i | ? | i
COc1ccc(/C(C)=N/NC(=O)CNC(=O)c2ccncc2)c(OC)c1 | i | i | i | i | i
CCc1noc(C)c1C(=O)N1CCCSC1=Nc1ccccc1Cl | i | ? | nt | ? | i
CC(C)CN(C(=O)C1CCC1)c1c(N)n(Cc2ccccc2)c(=O)[nH]c1=O | nt | nt | nt | nt | i
CCN(CC)CCNc1ccnc2cc(Cl)ccc12 | i | i | i | 0.074µM | i
C=CCOc1cccc(C2C(C(=O)c3ccco3)=C(O)C(=O)N2Cc2ccco2)c1 (stereo not given) | 31.6µM | i | i | i | i
C[C@@H]1CN([C@H](C)CO)C(=O)CCCn2cc(nn2)CO[C@H]1CN(C)C(=O)Nc1ccccc1F | nt | nt | nt | nt | i
SMILES | Sm TGR block | Pf growth 96h | NS1 inh | Pf growth 48h | AMA1-RON2 inh
COC(=O)[C@]12CCCCC=C1N(CCc1ccc(OC)c(OC)c1)C(=O)[C@H](CC(=O)NCC13CC4CC(CC(C4)C1)C3)C2 | nt | nt | nt | nt | i
CCCOC(=O)c1c(N)n(Cc2cccs2)c2nc3ccccc3nc12 | i | 7.4µM | i | nt | i
Cc1cccc(NC(=O)COC(=O)c2cc(C)oc2C)c1 | i | i | nt | i | i
CS(=O)(=O)c1ccc(C(=O)OCC(=O)NCc2cccs2)cc1[N+](=O)[O-] | nt | nt | nt | nt | i
Cc1ccccc1NS(=O)(=O)c1ccc(C(=O)N2CCN(c3ccccc3O)CC2)cc1 | i | 5.2µM | i | 13µM | i
C=CS(=O)(=O)c1ccc(Oc2ccc(S(=O)(=O)C=C)cc2)cc1 | 2.5µM | nt | i | i | i
COc1ccc(N2CCN(C(=O)c3ccc4c(c3)NC(=O)C(CSCc3c(F)cccc3Cl)N4)CC2)cc1 (stereo not given) | 56.2µM | i | i | i | nt
O=C(c1cnc(N2CCN(c3ccccn3)CC2)c2ccccc12)N1CCN(c2cccc(Cl)c2)CC1 | i | i | nt | 9.3µM | i
C/C(=C\C(=O)OCCCCCCCCC(=O)O)C[C@@H]1OC[C@H](C[C@@H]2O[C@H]2[C@@H](C)[C@H](C)O)[C@@H](O)[C@H]1O | nt | 0.0301µM | nt | 0.19µM | i
O=[N+]([O-])c1cccc2cnccc12 | nt | nt | nt | nt | i
CC(C)(C)c1ccc(C(=O)Nc2ccc(CC(=O)O)cc2)o1 | i | 2.3µM | i | nt | i

Screening results as filed in PubChem BioAssay.
